This is part of a sample that, as a whole, favours compounds with a hit. Of some 79,000 tested, about 15% had one in any assay. Rule as the data show it: active = growth inhibition above about 70%; inactive = the rest.
What was measured:
[1] = NCI Yeast Anticancer Drug Screen. Data for the rad50 strain (AID 155);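 also: 0% = growth of vehicle-only cultures of the same strain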; conditions: S. cerevisiae rad50 strain growth inhibition; at 50.0 µM; active compounds read high
In short: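 A DNA repair-deficient yeast mutant serves as the test organism; compound-induced growth inhibition is calculated against vehicle-treated cells.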

[2] = NCI Yeast Anticancer Drug Screen. Data for the mec2-1 strain (AID 157); conditions: S. cerevisiae mec2-1 strain, at 50.0 µM, active compounds read high
In short: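 Mutant yeast (mec2-1) grown with compound; growth inhibition relative to vehicle control reported.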

[3] = NCI Yeast Anticancer Drug Screen. Data for the sgs1 mgt1 strain (AID 161);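 also: 0% = growth of cultures given vehicle only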; conditions: S. cerevisiae sgs1 mgt1 strain, at 50.0 µM, active compounds read high
In short: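 This yeast growth screen uses a strain with defined DNA-repair lesions; compound-treated growth is compared with vehicle-treated growth.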

[4] = NCI Yeast Anticancer Drug Screen. Data for the cln2 rad14 strain (AID 165);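 also: 0% = growth equal to vehicle treated cultures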; conditions: S. cerevisiae cln2 rad14 strain, at 50.0 µM, active compounds read high
In short: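 Readout is yeast growth inhibition versus vehicle-treated controls, using a strain with cln2 and rad14 alterations exposed to compound.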

[5] = NCI Yeast Anticancer Drug Screen. Data for the bub3 strain (AID 167); conditions: S. cerevisiae bub3 mutant strain, at 50.0 µM, active compounds read high
In short: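 Inhibition values come from growth of compound-treated mutant yeast normalised to vehicle-treated controls.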

[6] = NCI Yeast Anticancer Drug Screen. Data for the mlh1 rad18 strain (AID 175); conditions: S. cerevisiae mlh1 rad18 strain growth inhibition; at 50.0 µM; active compounds read high
In short: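 Genetically defined yeast (DNA repair-deficient) exposed to compounds; growth inhibition determined relative to vehicle.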

Measured: growth inhibition

CC(O)CC(C)CO (configuration not stated)
inactive: [1] 23.1% | [2] -20.3% | [3] -9.5% | [4] -55.5% | [5] 15.2% | [6] 18%

O=C1CCCC2=C1CC1=C(CCCC1=O)N2c1ccccc1C(=O)O
inactive: [1] -25.2% | [2] -20.8% | [3] -23.8% | [4] -5% | [5] -21.9% | [6] -36.3%

O=C1C(Cl)N(c2c(Cl)cccc2Cl)C1c1c[nH]c2ccccc12 (configuration not stated)
inactive: [1] -35.5% | [2] -43.6% | [3] -34.2% | [4] -22.4% | [5] -20.9% | [6] -41.8%

CCOC(=O)C(C)Sc1ncnc2nc[nH]c12 (configuration not stated)
inactive: [1] -12.8% | [2] 4.4% | [3] -3.15% | [4] 20.9% | [5] 18% | [6] -0.9%

N#Cc1c(-c2ccco2)c2c(n(C3OC(CO)C(O)C(O)C3O)c1=S)CCCC2 (configuration not stated)
inactive: [1] -12.3% | [2] 6.9% | [3] 15.7% | [4] -7.75% | [5] 5% | [6] 14.8%

N#CC(c1ccccc1)N(CCCCCCN(C(=O)c1ccccc1)C(C#N)c1ccccc1)C(=O)c1ccccc1 (configuration not stated)
inactive: [1] 17.1% | [2] 37% | [3] 20.3% | [4] 13.1% | [5] 40.4% | [6] -29.1%

Cc1ccc(S(=O)(=O)N/N=C2/C(=O)NC(=O)C(=O)C2c2nc3ccccc3s2)cc1 (configuration not stated)
inactive: [1] 12.4% | [2] -2.6% | [3] 13.6% | [4] -19.1% | [5] 8.45% | [6] 12.4%

CCC(O)C(C)[N+](=O)[O-] (configuration not stated)
inactive: [1] 28% | [2] -1.85% | [3] 7.45% | [4] 6% | [5] 1.75% | [6] 3.75%

Cc1cc2nc(/C(C#N)=C/c3cc(Cl)cc(Cl)c3O)[nH]c2cc1C
inactive: [1] 16.2% | [2] 22.4% | [3] 33% | [4] 28.1% | [5] 19.4% | [6] -3.35%

c1ccc2c(c1)nnn2CN1CCOCC1
inactive: [1] -6.3% | [2] 17.1% | [3] -26.6% | [4] -22.9% | [5] 3.15% | [6] 5.7%

CC1=CC(=O)C(CN(C)C)(CN(C)C)C(C)(C)C1
inactive: [1] 4.85% | [2] 9.35% | [3] 7.65% | [4] 0.25% | [5] -1.65% | [6] 13.1%

CC1=NN(C(=O)CC(=O)Nc2ccccc2Cl)C(=O)C1N=Nc1ccc(C(=O)O)cc1 (configuration not stated)
inactive: [1] -3.35% | [2] -6.85% | [3] 6.75% | [4] -9.75% | [5] -5.6% | [6] 17.8%

CN(C)CCNC1=CC(=O)c2nc3ccccc3c3ccnc1c23
inactive: [1] 37% | [2] 14.2% | [3] 26.8% | [4] 27.9% | [5] 33.6% | [6] 27.4%

CCOC(=O)c1[nH]c(COC(C)=O)c2c1CCCCCCCCCC2
inactive: [1] -6.1% | [2] -9.75% | [3] 6.05% | [4] 41.2% | [5] 5% | [6] -12.3%

CSC(=N/N=C(\C)c1ccccn1)SC
inactive: [1] 0.45% | [2] 6% | [3] 5.3% | [4] -46.2% | [5] -11.7% | [6] 5.85%

CCOC(=O)Cc1nc2ccc3c(c2[nH]c1=O)C(=O)c1ccccc1C3=O
inactive: [1] 34.7% | [2] 30.1% | [3] 17.1% | [4] 29.4% | [5] 33.2% | [6] 67.8%

CCCOc1ccc(C(=O)C(=O)c2ccccc2)cc1
inactive: [1] 13.4% | [2] -0.2% | [3] -3.95% | [4] 0.8% | [5] 11.4% | [6] 7%

CC1=CC(C)(C)N=C2SC(c3ccc(Cl)cc3)=NN12
inactive: [1] 15.8% | [2] 7.25% | [3] 13.2% | [4] -5.8% | [5] 13.2% | [6] 10.6%

O=S(=O)(Cl)C1c2ccccc2-c2ccccc21
inactive: [1] 22.4% | [2] 20.1% | [3] 12.5% | [4] 15.7% | [5] 23.2% | [6] 23.4%

Cc1cc(Cl)ccc1OCC(=O)OCCBr
inactive: [1] 3.55% | [2] 17.9% | [3] 5.35% | [4] -23.2% | [5] -22.9% | [6] -8.15%

CCc1ccc(NC(=O)c2ccc(C(=O)Nc3ccc(CC)cc3)cc2)cc1
inactive: [1] 3.2% | [2] 6.6% | [3] 8.4% | [4] 14.1% | [5] 13.4% | [6] 5.1%

COC(=O)C1=C(C(=O)OC)C2(C(=O)OC)OC1(OC)C(C1(C(=O)OC)C(C(=O)OC)=C1C(=O)OC)=C2C(=O)OC (configuration not stated)
inactive: [1] 16% | [2] 14.2% | [3] 8.9% | [4] 16.1% | [5] 1.25% | [6] 9.7%

CCCCOC(=O)c1ccc(NC(=O)CCCN(CC)CC)cc1
inactive: [1] 5.5% | [2] -2.3% | [3] 0.85% | [4] 13.2% | [5] 14.4% | [6] -5%

CSc1nc(NC2OCC(O)C(O)C2O)c(Br)c(=O)n1C (configuration not stated)
inactive: [1] 9.05% | [2] 15.8% | [3] -0.75% | [4] 1.95% | [5] 6.3% | [6] 36%

C=C1CC2(C)C(=O)CCCC2OC1=O (configuration not stated)
inactive: [1] 4.05% | [2] -0.85% | [3] 10.1% | [4] -14.9% | [5] 4.8% | [6] 4%

Cc1c[n+]([O-])n(-c2ccccc2)n1
inactive: [1] 4.65% | [2] -4.9% | [3] 0.7% | [4] -38.7% | [5] 11.6% | [6] -4.8%

CCC(C)NC(=O)c1ccc(Cl)cc1Cl (configuration not stated)
inactive: [1] 15.8% | [2] -18.5% | [3] -12.7% | [4] -68.5% | [5] -28.9% | [6] -22.6%

CC(=O)c1cccc(NC(=O)OC2CCCC(C)C2)c1 (configuration not stated)
inactive: [1] 29.8% | [2] 60.7% | [3] 59.6% | [4] 19.4% | [5] 54% | [6] 43.1%

CC(C(O)c1ccccn1)[N+](=O)[O-] (configuration not stated)
inactive: [1] -11.4% | [2] 1.55% | [3] -7.1% | [4] -21.1% | [5] -10.7% | [6] -3.4%

COc1cccc(C(=O)C(O)c2cccc(OC)c2OC)c1OC (configuration not stated)
inactive: [1] 0.6% | [2] -5.45% | [3] 8.2% | [4] 0.15% | [5] -10.6% | [6] -42%

CN1CCCC(C(O)c2ccccc2)S1(=O)=O (configuration not stated)
inactive: [1] 17.2% | [2] 23.4% | [3] -1.3% | [4] 9.65% | [5] 29.4% | [6] 14.3%

CCCC(C)C(SC(CC)C(N)=O)C(=O)O (configuration not stated)
inactive: [1] -3.5% | [2] -5.15% | [3] 5.1% | [4] -12.8% | [5] 10.5% | [6] -9.15%

C=C(C)C1CC=C(/C=N/O)CC1 (configuration not stated)
inactive: [1] -4.6% | [2] 4% | [3] 5.65% | [4] -13.7% | [5] 8.1% | [6] 2.8%

CN(C)C1(C(=O)O)c2ccccc2-c2ccccc21
inactive: [1] 9.85% | [2] 10.6% | [3] 21.8% | [4] -3.45% | [5] 16.3% | [6] -3.3%

CCC/C=C(/CC)C(=O)OC(=O)/C(=C/CCC)CC
inactive: [1] 23.9% | [2] 2.1% | [3] 13.8% | [4] -7.25% | [5] 32.1% | [6] 13.6%

CCOC(=O)OC1CCC2(C)C(=CCC3C2CCC2(C)C(C(C)CCCC(C)C)CCC32)C1 (configuration not stated)
inactive: [1] -3.95% | [2] -19.1% | [3] 0.6% | [4] 9.5% | [5] 4.25% | [6] -4.3%

COc1ccc(-c2c(C(C)=O)c(C)n(C3OC(CO)C(O)C(O)C3O)c(=S)c2C#N)cc1 (configuration not stated)
inactive: [1] 15.9% | [2] 34.2% | [3] 31.8% | [4] 34% | [5] 26.2% | [6] 49%

Nc1nc2c(ncn2-c2cccc(Cl)c2)c(=O)[nH]1
inactive: [1] -0.9% | [2] 16.5% | [3] 7.55% | [4] -7.5% | [5] 31.5% | [6] 13.8%

COc1ccc(C(=O)/C=c2/c(CC(=O)c3ccc(OC)cc3)nc3nnc(N)n23)cc1
inactive: [1] 15.5% | [2] -4.05% | [3] -6.25% | [4] 21.9% | [5] 1.45% | [6] 8.6%

NC(Cc1ccc(OC(c2ccccc2)c2ccccc2)cc1)C(=O)O (configuration not stated)
inactive: [1] 6.45% | [2] 4.9% | [3] 0.75% | [4] -10.7% | [5] -13.6% | [6] 28.8%

C=CCC1=C(C)C(OC(=O)/C=C/c2ccco2)CC1=O (configuration not stated)
inactive: [1] 10.3% | [2] -5.2% | [3] 8.6% | [4] -5.5% | [5] 30.3% | [6] -0.2%

C=CC12CCCCC1C(NC)Cc1ccc(OC)c(O)c12 (configuration not stated)
inactive: [1] 4.25% | [2] -1.65% | [3] 6.9% | [4] 1.8% | [5] 4.9% | [6] -6.9%
